An excerpt weighted towards active compounds, which were near 18% of everything screened.
RORg inh = qHTS for inhibitors of ROR gamma transcriptional activity; Nuclear receptor ROR-gamma (Mus musculus), P51450; Drosophila S2 Gal4-RORgamma UAS-luciferase reporter, 20 h; Potency, µM (titrated, usually from 53.6 µM), inactives show top-dose activity change, negative = inhibition, hits mostly inhibitors; actives 5.4% (n = 310,000); note: potency is the fitted concentration of half-maximal effect; nearly all actives have a fitted effect of over 60% in size
Target sequence (P51450 whole entry, looked up, the tested form may be a part): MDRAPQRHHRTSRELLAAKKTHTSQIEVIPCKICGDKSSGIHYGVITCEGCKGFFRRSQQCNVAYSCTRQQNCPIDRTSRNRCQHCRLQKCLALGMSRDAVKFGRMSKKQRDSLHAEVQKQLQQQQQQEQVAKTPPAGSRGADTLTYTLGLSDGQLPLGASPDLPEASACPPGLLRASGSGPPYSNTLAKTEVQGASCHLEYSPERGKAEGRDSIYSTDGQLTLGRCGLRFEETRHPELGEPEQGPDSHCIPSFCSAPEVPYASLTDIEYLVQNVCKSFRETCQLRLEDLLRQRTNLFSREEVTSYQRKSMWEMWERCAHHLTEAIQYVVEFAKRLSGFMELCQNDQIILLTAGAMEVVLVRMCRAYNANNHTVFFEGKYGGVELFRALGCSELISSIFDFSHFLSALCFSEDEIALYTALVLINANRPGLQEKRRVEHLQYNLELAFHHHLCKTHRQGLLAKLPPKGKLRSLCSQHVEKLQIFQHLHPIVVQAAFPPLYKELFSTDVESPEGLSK
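A Gal4/UAS one-hybrid system in insect cells: metallothionein-promoter Gal4–ROR gamma fusion plus Photinus luciferase reporter. Copper sulfate 700 uM final, 20 hr ambient incubation, luminescent detection after 10 min with reagent.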
DT40 TDP1 CPT = qHTS for Inhibitors of human tyrosyl-DNA phosphodiesterase 1 (TDP1): qHTS in cells in presence of CPT; actives 12% (n = 420,000); Potency, µM (highest dose often 46.2 µM), for inactives: at the highest dose activity change, negative = growth inhibition, most hits filed as inhibitors; AID 686979, 2013; chicken DT40 Tdp1-/-;hTDP1 cells + 20 nM CPT, ATP luminescence, 48 h; note: potency is the fitted concentration of half-maximal effect; nearly all actives have a fitted effect of over 55% in size
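Chicken DT40 Tdp1-/- cells stably complemented with human TDP1 were seeded at 400 cells/well in medium containing 20 nM camptothecin, exposed to pin-transferred compounds, and grown at 37 °C for at least 48 hr. Viability was read as ATP luminescence.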
LDHA block = qHTS assay for inhibitors of human lactate dehydrogenase; L-lactate dehydrogenase A chain (Homo sapiens), P00338; purified LDHA, NADH/diaphorase-resazurin fluorescence; stronger effect = lower value; activity change, % (values are at about 110 or 230 µM); actives 0.15% (n = 480,000); AID 1347041, 2019; in the data active = activity change below about -30%; inconclusive = mostly about -25% to -30%;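 note: plate controls were DMSO wells for no effect and wells without enzyme for full effect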
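LDH5 2 nM; NADH 0.06 mM, pyruvate 0.2 mM; 200 mM Tris pH 7.4, EDTA, Tween-20; 5 min RT. Detection: diaphorase 0.133 mg/mL + resazurin 37 µM, fluorescence ex540/em590 at 0 and 20 min; normalized to enzyme-free and DMSO wells.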
Gal4-VP16 FLuc = VP16 counterscreen qHTS for inhibitors of ROR gamma transcriptional activity; actives 3.5% (n = 310,000); Potency, µM (titrated, usually from 53.6 µM), inactives show at the top dose activity, negative = inhibition, hits mostly inhibitors; Drosophila S2 Gal4-VP16 UAS-luciferase, luminescence, 20 h;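 note: Gal4-VP16 expression switched on by copper sulfate through the metallothionein promoter; potency is the fitted concentration of half-maximal effect; nearly all actives have a fitted effect of over 50% in size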
DT40 TDP1 no CPT = qHTS for Inhibitors of human tyrosyl-DNA phosphodiesterase 1 (TDP1): qHTS in cells in absence of CPT; Potency, µM (top dose mostly 46.2 µM), for inactives: at the highest dose activity change, negative = growth inhibition, usual class: inhibitors; actives 15% (n = 420,000); DT40 Tdp1-/- hTDP1 cells, no CPT, ATP luminescence, 48 h; note: potency is the fitted concentration of half-maximal effect; nearly all actives have a fitted effect of over 55% in size
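Compound effects on proliferation are scored in DT40 Tdp1-/-;hTDP1 cells in the absence of CPT. ATP levels (CellTiter-Glo luminescence) are recorded after a ≥48 hr, 37 °C incubation.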
IL-1B inflam inh = qHTS for Inhibitors of Inflammasome Signaling: IL-1-beta AlphaLISA Primary Screen; THP-1 LPS/ATP IL-1B secretion, AlphaLISA, 16 h; stronger effect = lower value; activity change, % at 57.5 µM; actives 4.7% (n = 360,000); in the data active = activity change below about -50%; inconclusive = mostly about -30% to -49%
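Secreted IL-1B measured by AlphaLISA bead assay after 16 h compound exposure of THP-1 cells; compounds (final up to 57.5 uM) added 1 h before LPS (250 ng/mL) and ATP (1.25 mM) stimulation; lower signal means less secretion.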
* hit, by the source's call; ? = inconclusive; . = not tested or not shown; [ ] = remark or other dose. Unless noted, calls come from the whole dose curve; as a rule, active = well fitted curve in the direction sought with a large enough effect; inconclusive = small, poorly fitted or top-dose-only effect, or another doubt; inactive = no such curve, though single readings can be large; an effect the other way counts as inactive or inconclusive. Unless noted, % is set by controls: 0 for no effect and ±100 for the full control effect.

SMILES	RORg inh	DT40 TDP1 CPT	LDHA block	Gal4-VP16 FLuc	DT40 TDP1 no CPT	IL-1B inflam inh
CCOc1cc(N2CCOCC2)c(OCC)cc1NC(=O)CC12CC3CC(CC(C3)C1)C2	-1%	13µM*	9	-8%	18µM*	-10
COc1cccc(CNC(=O)c2ccc(Cl)c(S(=O)(=O)N3CCOCC3)c2)c1	.	-12%	-3	.	4.1µM*	-8
CC1CSc2ccc(S(=O)(=O)NCCc3ccccc3)cc2NC1=O (configuration not stated)	.	.	2	.	.	.
Cc1cccc(C(=O)NCCc2c[nH]c3ccc(C)cc23)c1	.	.	3	.	.	.
COc1cccc(OC)c1OCCCOc1c(OC)cccc1OC	-10%	-13%	-1	-4%	?	10
COc1cccc(C(=O)NCC(c2ccc3c(c2)OCO3)N2CCN(c3ccc(F)cc3)CC2)c1 (configuration not stated)	.	15µM*	0	.	10µM*	-24
Cc1nn(S(=O)(=O)c2ccc(Cl)cc2)c(C)c1Sc1ccc([N+](=O)[O-])cc1	21%	16µM*	-3	?	16µM*	-10
N#Cc1cc2c(cc1-c1cc3c(cc1C(=O)C1CC1)OCCO3)OCCO2	.	.	9	.	.	.
COC(=O)c1ccc(C(=O)Oc2ccc(C(C)=O)cc2)cc1	.	.	-1	.	.	.
O=S(=O)(NCC(c1ccc2c(c1)OCO2)N1CCOCC1)c1ccc(Br)cc1 (configuration not stated)	.	16µM*	0	.	21µM*	-17
CCOC(=O)C1=C(C)Oc2ncn3nc(-c4ccccc4O)nc3c2C1c1ccc(OC)c(OC)c1 (configuration not stated)	.	.	-2	.	.	.
COc1cccc(Nc2sc(C(=O)c3ccc(F)cc3)c(N)c2C(=O)NCc2ccc(Cl)cc2)c1	.	-95%	5	.	21µM*	.
Cc1nn(-c2ccccc2)c(N)c1Sc1ccc([N+](=O)[O-])cc1	?	?	-11	?	15µM*	?
Cc1ccc(-c2nsc(NC(=O)c3oc4ccccc4c3C)n2)s1	.	.	-9	.	.	.
Cc1cccc(N2CCCn3c2nc2c3c(=O)n(CCN3CCOCC3)c(=O)n2C)c1	1%	21µM*	1	0%	?	24
Cc1ccc(S(=O)(=O)Nc2cc3c(cc2C)n(C)c(=O)c(=O)n3C)c(C)c1	.	-29%	-3	.	?	.
Cc1cccc(OCCC(=O)NO)c1	.	10µM*	-3	.	10µM*	.
COc1cccc(NC(=O)c2cc3c(=O)n4ccccc4nc3n(CC(C)C)c2=N)c1	2%	6.5µM*	-3	6%[10 µM]	5.8µM*	2
NS(=O)(=O)c1ccc(NNC(=O)/C=C/c2cccs2)c([N+](=O)[O-])c1	.	.	0	.	.	.
Cc1ccc2c(C(=O)O)cc(C)nc2c1	.	.	-2	.	.	.
COc1ccc(S(=O)(=O)c2c(SC)nn(CC(=O)Nc3ccc(C)c(Cl)c3)c2N)cc1	.	26µM*	0	.	26µM*	.
S=c1nccc(-c2ccc3c(c2)CCO3)[nH]1	3.2µM*	10µM*	-11	6.3µM*	?	24
CCc1ccc(S(=O)(=O)Nc2cc3c(cc2C)n(C)c(=O)n3C)cc1	?	5.2µM*	-8	7.1µM*	2.9µM*	29
COc1ccc(F)cc1C(=O)/C=C/c1ccc(SC)cc1	.	.	4	.	.	.
CCOc1ccc2nc(N3CCC(C(=O)NC4CCCCC4)CC3)sc2c1	0%	?	-2	-26%	?	21
CN1CCN(C(C(=O)O)c2cn(CC(=O)O)c3cc(Br)ccc23)CC1 (configuration not stated)	.	.	-4	.	.	.

Bioassay records: PubChem, National Center for Advancing Translational Sciences (NCATS)
